High-throughput results (PubChem)
Sampled rows, rich in hits. Any-hit rate of the full collection: about 32%.
CYP2C19 act: cytochrome P450 2C19 (human) activation. P33261. recombinant CYP2C19, luciferin-H EGE luminescence; active compounds read high; 0 = fully inhibited enzyme, 1 = untreated enzyme. activation factor at 5 µM. 96,000 tested, under 10 active. AID 1025;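 active = activation factor of at least 2 at 5 µM in the primary screen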
Target sequence (P33261 whole entry, looked up): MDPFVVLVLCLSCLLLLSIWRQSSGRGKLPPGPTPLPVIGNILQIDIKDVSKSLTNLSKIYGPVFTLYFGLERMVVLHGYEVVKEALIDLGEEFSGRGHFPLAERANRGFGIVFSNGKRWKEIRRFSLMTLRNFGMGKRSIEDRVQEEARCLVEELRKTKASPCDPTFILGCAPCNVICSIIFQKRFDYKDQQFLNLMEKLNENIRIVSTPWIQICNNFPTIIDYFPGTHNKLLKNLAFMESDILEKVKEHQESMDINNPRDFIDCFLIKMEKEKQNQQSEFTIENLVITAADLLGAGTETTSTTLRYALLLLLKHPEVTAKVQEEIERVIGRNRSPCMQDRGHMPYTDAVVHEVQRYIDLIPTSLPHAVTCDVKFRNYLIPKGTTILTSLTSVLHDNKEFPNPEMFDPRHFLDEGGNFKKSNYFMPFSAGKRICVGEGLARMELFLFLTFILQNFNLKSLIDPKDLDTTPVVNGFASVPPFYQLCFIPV
CYP2C19 inh: human CYP2C19 inhibition; P33261; CYP2C19 Supersomes, luciferin-H EGE luminescence, 30 min; inhibition, % at 5 µM; hit rate 21% among 96,000; AID 778;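 active = CYP2C19 inhibition above a set limit at 5 µM in the primary screen, cut at about 50% in these data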
CYP2C9 inh: blocks human cytochrome P450 2C9. P11712. CYP2C9 Supersomes, luciferin-H conversion, luminescence. inhibition, % at 5 µM. hit rate 20% among 96,000. AID 777;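 active = blocking of liver enzyme CYP2C9 beyond about 50% at 5 µM, limit read from the data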
PostGolgi yeast: growth inhibition of a yeast mutant, post-Golgi transport screen; post-Golgi transport phenotypic cell assay; inhibition, % at 10 µM; hit rate 0.9% among 98,000;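 note: yeast cells grown in 1536-well plates; yeast grown about 18 h at 30C before absorbance read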
CYP2C9 activ: CYP2C9 (human) activation; hit rate 1.4% among 96,000; P11712; activation factor at 5 µM; recombinant CYP2C9, luciferin-H conversion, luminescence; active compounds read high; factor 1 = untreated enzyme, 0 = blocked;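 active = activation factor of 2 or more for CYP2C9 at a 5 µM dose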
PostGolgi ctrl: inhibits growth of the yeast control strain; efflux-deficient yeast background strain, growth absorbance A615, 16 h; inhibition, % at 10 µM; hit rate 5% among 98,000
Of the large screens only hits and unclear results are named; the others gave an inactive call. Cut-off read from the data, not from the text of the source, unless noted: active = inhibition above about 30%; inactive = the rest.

Cc1onc(-c2ccccc2Cl)c1C(=O)OCC(=O)Nc1ccc2c(c1)OCO2	CYP2C19 inh 99, CYP2C9 inh 88
CCC(Sc1nc(C)cc(=O)[nH]1)C(=O)Nc1nc(-c2ccccc2)cs1 (stereo unspecified)	CYP2C19 inh 71, CYP2C9 inh 88
CCCC(=O)Nc1nnc(SCC(=O)NCc2cccs2)s1	none
N#Cc1nc(-c2cccs2)oc1NCc1ccc2c(c1)OCO2	CYP2C19 inh 54.2, CYP2C9 inh 93.8
CCn1nnnc1SCC(=O)N1c2ccccc2CCc2ccccc21	CYP2C19 inh 91, CYP2C9 inh 71
O=C(NCc1ccco1)c1noc2c1CCCCC2	none
CCOC(=O)C1CCN(C(=O)Cc2c(F)cccc2Cl)CC1	none
Cc1cc(C(=O)CN2C(=O)c3cccc(N)c3C2=O)c(C)n1Cc1cccs1	CYP2C19 inh 91.3, CYP2C9 activ 2.4
COC(=O)C1=C(C)NC2=C(C(=O)CC(C)(C)C2)C1c1cn(Cc2ccc(Br)cc2)nc1-c1ccccc1 (stereo unspecified)	CYP2C9 inh 71
CCOC(=O)c1cccc(NC(=O)C2CCCN(S(=O)(=O)c3c(C)nn(C)c3C)C2)c1 (stereo unspecified)	CYP2C19 inh 83.3, CYP2C9 inh 92.9
O=C(Nc1ccc(N2CCN(C(=O)c3ccco3)CC2)c(Cl)c1)c1cccs1	none
Cc1ccc(C(=O)C2=C(O)C(=O)N(CCCn3ccnc3)C2c2ccc(OC(C)C)cc2)o1 (stereo unspecified)	CYP2C9 inh 57
COc1ccc(OC)c(S(=O)(=O)NCC2CCCO2)c1 (stereo unspecified)	none
COc1ccc(NC(=O)Nc2ccc(N3CCCC3=O)cc2)cc1OC	none
CCCCn1c(=O)[nH]c(=O)c2c1nc(COc1ccc(C#N)cc1)n2CCC	CYP2C9 inh 90.0
Cc1cc(-n2c(C)cc(C(=O)CN3C(=O)NC4(CCCCC4)C3=O)c2C)no1	none
CCOC(=O)N1CCN(C(=O)c2cnn3c(C(F)F)cc(-c4ccc(C)cc4)nc23)CC1	none
CCOC(=O)c1ccc2c(c1)nc(COc1ccc(OC)cc1)n2CC	CYP2C19 inh 76, CYP2C9 inh 55
CCn1c(=O)n(CC)c2cc(S(=O)(=O)N3CCCCC3)c(C)cc21	none
CC(CN(C)Cc1ccccc1)OC(=O)c1cccs1 (stereo unspecified)	none (no result: CYP2C19 act, CYP2C19 inh, CYP2C9 inh, CYP2C9 activ)
CC1(C)CC(=O)C2=C(C1)OC(N)=C(C#N)C2C#Cc1ccccc1 (stereo unspecified)	CYP2C9 inh 69.3
CCSc1nnc(Cn2c(=O)sc3ccccc32)n1-c1ccc(OC)cc1	none (no result: CYP2C19 act, CYP2C19 inh, CYP2C9 inh, CYP2C9 activ)
CCc1nc2sc3c(c2c(=O)n1NC(=O)CCl)CCCC3	CYP2C9 inh 76
CCOc1ccc2c(c1)c1nnc(SCC3CCCO3)nc1n2C (stereo unspecified)	none
Cc1cc(C)c(C(N)=O)c(NCCc2ccccc2)n1	CYP2C19 inh 56.2
O=C(c1ccc(CN2CCOCC2)cc1)N1CCC(Cc2ccccc2)CC1	CYP2C19 inh 66, CYP2C9 inh 71
CC1=C(C(=O)OCCOC(C)C)C(c2cc3c(cc2Br)OCO3)C2=C(CCCC2=O)N1 (stereo unspecified)	CYP2C19 inh 89
COc1ccc(N2CCN(C(=O)c3sc4nc(-c5ccc(F)cc5)cn4c3C)CC2)cc1	none (no result: PostGolgi yeast, PostGolgi ctrl)
O=S(=O)(c1ccccc1C(F)(F)F)N1CCOCC1	none
COc1ccc(S(=O)(=O)N(CC(=O)N2CCOCC2)c2cc(Cl)ccc2OC)cc1OC	none
O=S(=O)(NCCc1ccncc1)c1ccc(Br)cc1	CYP2C19 inh 100, CYP2C9 inh 98
O=C(c1cc2ccccc2oc1=O)N1CCN(CCc2ccccc2)CC1	none
c1cncc(CSc2nnc(-c3cccnc3)n2Cc2ccco2)c1	none
CCOC(=O)c1c(NC(=O)CSc2nnnn2C)sc(CC)c1C	CYP2C19 inh 83
CC1CCN(C(=O)c2ccc3c(c2)OCCO3)CC1	none
CCC(Cc1ccccc1)NC(=O)CSc1ccsc1[N+](=O)[O-] (stereo unspecified)	CYP2C19 inh 72
Cn1nnnc1SCC(=O)Nc1nc(-c2ccccc2)c(-c2ccccc2)o1	none
CCn1c(SCC(N)=O)nnc1-c1ccc(S(=O)(=O)N2CCN(C)CC2)cc1	none
CCCCNC(=O)C(NS(=O)(=O)c1cccc2nsnc12)c1ccccc1 (stereo unspecified)	none
COCCCNC(=O)c1cccs1	none
CCC(C)NCCOCCSc1ccc(Cl)cc1 (stereo unspecified)	none
Cc1c2cc(O)c(=O)cc-2oc2cc(O)c(O)cc12	CYP2C9 inh 81.6
CCCN(CCC)C(=S)NC(=O)c1ccc(Cl)cc1Cl	none
O=C(Nc1ccc(F)cc1F)N1CCN(c2ncccn2)CC1	CYP2C19 inh 70
CCOc1ccc(N2C(=O)CC(N3CCC(NC(=O)Nc4ccccc4)CC3)C2=O)cc1 (stereo unspecified)	CYP2C19 inh 89.6, CYP2C9 inh 58.7
O=C(CCCn1c(=O)[nH]c2cc(Cl)ccc2c1=O)NCCCN1CCCC1	CYP2C9 inh 68.8
O=C(C1CCCN(S(=O)(=O)c2cccc3nsnc23)C1)N1CC=C(c2ccccc2)CC1 (stereo unspecified)	CYP2C19 inh 63.8, CYP2C9 inh 68.6
COc1ccc(OCCSc2ncccn2)cc1	CYP2C19 inh 87, PostGolgi ctrl 33
O=C(Nc1ccn(Cc2c(F)c(F)cc(F)c2F)n1)c1ccc(COc2cc(Cl)ccc2Cl)o1	none
CN=C(NC#N)SCC(=O)c1ccc(Cl)cc1Cl	CYP2C19 inh 82.2, CYP2C9 inh 95.7
COc1cccc(CNC(=O)C2CCCN(S(=O)(=O)c3cccc4nonc34)C2)c1 (stereo unspecified)	none
CC(=O)O/N=C(/C)c1ncc(C(F)(F)F)cc1N1CCOCC1	none
COc1cc(C(=O)NCCC2=CCCCC2)cc(OC)c1OC	CYP2C19 inh 75.4
O=C(NC(=S)Nc1ccc(N2CCOCC2)c(Cl)c1)C(c1ccccc1)c1ccccc1	CYP2C9 inh 76.1
c1ccc(CN2CCN(c3ncnc4c3[nH]c3ccccc34)CC2)cc1	CYP2C19 inh 54.2, CYP2C9 inh 54.7
Oc1c(C(Nc2nc3ccccc3s2)c2ccco2)ccc2cccnc12 (stereo unspecified)	CYP2C9 inh 73
CCC(=O)N1CCc2cc(S(=O)(=O)N3CCN(c4ccccn4)CC3)ccc21	none
O=C1CC(C(=O)Nc2ccccc2)C2(CCCCC2)O1 (stereo unspecified)	none
Cn1nc(C(F)(F)F)c2cc(NC(=O)OCc3ccc(F)cc3)sc21	CYP2C19 inh 52, CYP2C9 activ 2.5
CCn1c(SCC(=O)c2ccc(Cl)cc2)nnc1C(C)C	CYP2C19 inh 77
COC(=O)c1ccc(CSc2n[nH]c(=S)s2)o1	CYP2C9 inh 57.9
O=C(Nc1ccc2c(c1)CCC2)c1cccc(S(=O)(=O)N2CCN(c3ccccc3)CC2)c1	CYP2C19 inh 51, CYP2C9 inh 68
Cc1cc(C)n(Cc2ccc(NC(=O)c3ccc(COc4ccccc4Br)cc3)cc2)n1	CYP2C9 inh 77
Cc1onc(-c2c(Cl)cccc2Cl)c1C(=O)n1nnc2ccccc21	none
Cc1ccc(Oc2nc3ccccc3n3c(C)nnc23)c(C)c1	none
